{
  "source": "PubChem BioAssay AID1645870",
  "about": "(National Center for Advancing Translational Sciences (NCATS), 2021)",
  "note": "Several values for one entry are separate records, joined by “and”; a condition that tells them apart may be missing. Equal entries are not always repeated. Hit rate of the full screen: of about 59,000 compounds, about 1,500 (2.5%) were called active. Roughly 10% stayed inconclusive and do not appear here. The call rests on the fitted dose curve; in most records, active means well fitted inhibition curve with a large enough effect; inconclusive means small, poorly fitted or top-dose-only effect; inactive means flat fitted curve, though single readings scatter. The list comes from a sample in which actives are over-represented; it also holds similar structures and randomly drawn compounds. Where a call stands in place of a potency, no number is given. The source holds several records for some structures; these can differ, active in one and inactive in another. Potency means the concentration at half of the fitted maximal effect.",
  "data": [
    {"biological_target": "N-terminal Xaa-Pro-Lys N-methyltransferase 1 (Homo sapiens) (UniProt Q9BV86)", "sequence (Q9BV86 whole entry, looked up)": "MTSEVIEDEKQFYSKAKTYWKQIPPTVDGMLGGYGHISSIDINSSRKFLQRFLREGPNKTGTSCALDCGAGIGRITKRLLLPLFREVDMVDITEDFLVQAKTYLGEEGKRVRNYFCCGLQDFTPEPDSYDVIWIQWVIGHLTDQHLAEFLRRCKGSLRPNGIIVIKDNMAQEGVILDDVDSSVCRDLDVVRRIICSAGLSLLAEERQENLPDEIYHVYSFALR", "assay": "Primary qHTS for Inhibitors of N-terminal methyltransferase 1 (NTMT1): MTaseGlo Assay; further: nearly all actives have a fitted effect of over 65% in size", "conditions": "NTMT1 MTase-Glo SAH luminescence, purified enzyme; series mostly up to 114 µM", "description": "Assay Submitter (PI): Rong Huang Ph.D.\nPurdue University, West Lafayette, IN 47907\nThe N-terminal methytransferase 1 is the first methyltransferase that methylates protein alpha-N-amines and plays an important role in regulating cell mitosis, chromatin interactions and DNA repair. It is observed to be over-expressed in various cancer patient tissues like malignant melanoma and colorectal cancer tissues. Knockdown of NTMT1 in cancer cells causes cell mitotic defects and enhances sensitivity to DNA damaging chemotherapeutics. […] These critical cellular processes in which NTMT1 is implicated, coupled with emerging links to cellular dysfunction, strengthen the inference that NTMT1 is a compelling novel anticancer target. Progress have been made in understanding the molecular properties of NTMT1 and the biological consequences of protein alpha-N-terminal methylation, but there are no specific small molecule probes available for NTMT1 to fully characterize its MTase activity. To address this unmet need, a panel of assay is created and established to enable quantitative high-throughput screening (qHTS) for novel, potent, and selective small molecule NTMT1 inhibitors. Two orthogonal qHTS that use different reagents (ThioGlo vs. MTaseGlo) are developed for primary robotic screening against the NCATS chemical library of more than 400,000 small molecules. Identified inhibitors are reacquired, validated, and further characterized.\nMTaseGlo Assay is a luminescence screen that measure the activity of methyltransferases based on the reaction product S-adenosyl homocysteine (SAH). The substrate SAM is converted to SAH upon enzyme activation. MTase-Glo reagent and detection solution convert SAH to ATP and measure the light from the luciferase reaction.\nMaterials: NTMT1 enzyme, substrate SPKRIA, control peptide RCC1-6 is provided by the Huang laboratory.\nSEQUENCE No. (e.g., 1, 2, 3, etc.); […] (e.g., Cells, Incubation, Reagent, etc.); VALUE; DESCRIPTION\n1; Enzyme; 3 uL; Dispense enzyme mixture (final concentrations of 125 nM NTMT1 and 100 uM SAM) into Greiner 1536-well white / solid bottom assay plate (Greiner Bio One, Monroe, NC).\n2; Compounds; 23 nL; Compounds and controls were transferred via a Kalypsys Pin Tool (Wako USA) equipped with a 1536-slotted pin array (Wako Automation, Richmond, VA)\n3; Incubation; 15 min; Incubate at room temperature\n4; Substrate; 1 uL; Dispense 1 uL of substrate at final concentration of 1 uM. Buffer solution was dispensed in control wells. The assay plate was covered with metal lids.\n5; Incubation; 30 min; Incubate at room temperature, protected from lights.\n6; Reagent; 1 uL; Dispensed 5x MTase-Glo detection reagent (R) into the assay plate. The plate was covered with metal lids.\n7; Incubation; 30 min; Incubate the assay plates at room temperature in the dark to allow for SAH to be converted to ADP.\n8; Reagent; 5 uL; Dispense 5 uL of 1x MTase-Glo Detection Solution (R) to allow for ADP to be converted to ATP which was then detected with a luciferase reaction.\n9; Centrifuge; 15 sec; Centrifuge the assay plate for 15 seconds at 1000 RPM.\n10; Incubation; 30 min; Assay plates were incubation at room temperature in the dark.\n11; Detection; Luminescence; Plates were read on ViewLux detector (PerkinElmer). Data were normalized to no-enzyme (0% activity) and no-inhibitor (DMSO; 100%) controls, and the resulting percent inhibition data were fitted to a 4-parameter Hill equation using GraphPad Prism.", "values": [
      {"smiles": "Cc1cnc(-c2ccccc2C(C)C)nc1NCC1CCN(C)CC1", "Potency": "inactive"},
      {"smiles": "Cc1ccc(-c2ccc(=O)n(CCNC(C)c3ccco3)n2)cc1", "note": "(configuration not stated)", "Potency": "inactive"},
      {"smiles": "O=S(=O)(NCCCCCCNS(=O)(=O)c1c(F)cccc1F)c1ccc2c(c1)OCCO2", "Potency": "inactive"},
      {"smiles": "CCOc1ccccc1C(=O)Nc1ccc(S(=O)(=O)N2CCCCC2c2cccnc2)cc1", "note": "(configuration not stated)", "Potency": "79.4 µM (active)"},
      {"smiles": "CCCN(CCC)CCCNC(=O)Cn1ncc2c3ccccc3n(Cc3ccccc3)c2c1=O", "Potency": "inactive"},
      {"smiles": "NC(=O)C1CCN(c2ncc(-c3ccc(Cl)cc3)s2)CC1", "Potency": "inactive"},
      {"smiles": "COC(=O)c1cccc(Cn2nnc3sc4c(c3c2=O)CCC(C(C)(C)C)C4)c1", "note": "(configuration not stated)", "Potency": "inactive"},
      {"smiles": "C[C@H](NC(=O)c1c(N)nn2cccnc12)c1cc2cccc(C#Cc3cnn(C)c3)c2c(=O)n1-c1ccccc1", "Potency": "inactive"},
      {"smiles": "COc1cccc(OC2=NS(=O)(=O)c3ccccc32)c1", "Potency": "inactive"},
      {"smiles": "O=C(CNC(=O)c1ccc(Cl)c(C(F)(F)F)c1)OC(C(=O)Nc1cc(C(F)(F)F)ccc1Cl)c1ccccc1", "note": "(configuration not stated)", "Potency": "inactive"},
      {"smiles": "CCCCc1nn2c(=O)cc(COC(=O)c3cccc(NC(=O)COc4ccccc4)c3)nc2s1", "Potency": "inactive"},
      {"smiles": "O=C1CCc2cc(S(=O)(=O)Nc3cccc(Oc4ccccc4)c3)ccc2N1", "Potency": "inactive"},
      {"smiles": "CCOc1ccc(NC(=O)c2c(NCc3cccc(OC)c3OC)sc3c2CCC3)cc1", "Potency": "inactive"},
      {"smiles": "CC(C)c1ccc2c(c1)c(SC(C)(C)C)c(CC(C)(C)C(=O)O)n2Cc1ccc(Cl)cc1", "Potency": "inactive and 79.4 µM (active)"},
      {"smiles": "CNc1oc(-c2cccc(Cl)c2Cl)nc1C#N", "Potency": "inactive"},
      {"smiles": "Oc1ccc(/C=C/c2c(F)cccc2F)c2cccnc12", "Potency": "inactive"},
      {"smiles": "CC(C)(C)NS(=O)(=O)c1cccc(Nc2nn3c(=O)c4ccccc4nc3s2)c1", "Potency": "inactive"},
      {"smiles": "Cc1cn([C@H]2C[C@H](N[S+](=O)([O-])Cc3ccc(Cl)cc3)[C@@H](CO)O2)c(=O)[nH]c1=O", "Potency": "inactive"},
      {"smiles": "CCOc1cc(CCNC(=O)c2cc3sccc3n2Cc2ccccc2)cc(F)c1OCC", "Potency": "inactive"},
      {"smiles": "COc1cc(Nc2ncc(F)c(Nc3ccc4c(n3)NC(=O)C(C)(C)O4)n2)cc(OC)c1OC", "Potency": "inactive and 1.52 µM (active)"},
      {"smiles": "Cc1c(Cl)cccc1S(=O)(=O)Nc1nc(CCN2CCOCC2=O)cs1", "Potency": "inactive"},
      {"smiles": "O=S1(=O)N=C(Oc2cccc(Br)c2)c2ccccc21", "Potency": "inactive"},
      {"smiles": "O=C(Nc1ccc(-c2ccc(Cl)c(Cl)c2)cc1)C1=C(O)c2ccccc2S(=O)(=O)N1", "Potency": "inactive"},
      {"smiles": "Cc1cccc2nc(-c3ccc(Cl)s3)c(Nc3ccc4c(c3)OCCO4)n12", "Potency": "1.78 µM (active)"},
      {"smiles": "COc1ccc(NC(=O)CSc2nc3ccccc3[nH]2)cc1", "Potency": "inactive"},
      {"smiles": "O=C1CC(c2c[nH]c3ccc(F)cc23)C(=O)N1", "note": "(configuration not stated)", "Potency": "inactive"},
      {"smiles": "Cc1cc(Nc2cc(CN3CCOCC3)c3nc(C)c(Cc4ccc(Cl)cc4F)n3n2)n[nH]1", "Potency": "30.4 µM (active) and 7.08 µM (active) and 11.2 µM (active)"},
      {"smiles": "O=C(CSc1ncc(CO)n1Cc1ccc(F)cc1)NCc1ccco1", "Potency": "inactive"},
      {"smiles": "Cc1ccc(N2CCN(C(=S)Nc3cc(C)ccn3)CC2)cc1", "Potency": "79.4 µM (active)"},
      {"smiles": "NS(=O)(=O)c1ccc(NC(=O)C(=O)Nc2ccc3nc4n(c(=O)c3c2)CCCCC4)cc1", "Potency": "inactive"},
      {"smiles": "O=C(CNC(=O)c1ccccc1)OC(C(=O)Nc1cc([N+](=O)[O-])ccc1F)c1ccccc1", "note": "(configuration not stated)", "Potency": "inactive"},
      {"smiles": "Cc1ccc(N[S+](=O)([O-])c2cc3c(cc2N[C@@H](C)CO)NC(=O)CC3)cc1N[C@@H](C)CO", "Potency": "inactive"},
      {"smiles": "Cc1nc(-c2ccccc2C(C)C)nc(NCc2ccc(-c3cccnc3)cc2)c1C", "Potency": "inactive"},
      {"smiles": "Cc1cc2c(s1)c1cnn(Cc3cc(F)c(Cl)cc3Cl)c(=O)c1n2C", "Potency": "inactive"},
      {"smiles": "Cc1cc(C)n2ncc(C(=O)Nc3ccc(C)c(C)c3)c2n1", "Potency": "inactive"},
      {"smiles": "N#Cc1c(N)nc(N)nc1N[C@H](c1nc2c(F)ccc(Cl)c2c(=O)n1-c1cccnc1)C1CC1", "Potency": "inactive"},
      {"smiles": "O=C(Nc1ccc(Cl)c(Cl)c1)Nc1nnc(N2CCNCC2)s1", "Potency": "50.1 µM (active)"},
      {"smiles": "CC(C)c1ccc(C2CC(=O)N3CN(C4CCCCC4)CSC3=C2C#N)cc1", "note": "(configuration not stated)", "Potency": "11.2 µM (active)"},
      {"smiles": "Cc1cc(C)n2ncc(C(=O)Nc3cccc(C#N)c3)c2n1", "Potency": "inactive"},
      {"smiles": "Cc1ccc(C)c(NC(=O)Cn2ccn(-c3ccc(F)cc3)c(=O)c2=O)c1", "Potency": "inactive"},
      {"smiles": "O=C(Nc1nc2c(s1)CCCC2)c1ccccc1F", "Potency": "35.5 µM (active)"},
      {"smiles": "COc1ccc(Cn2ccn(CC(=O)Nc3cc(C)ccc3C)c(=O)c2=O)cc1", "Potency": "79.4 µM (active)"},
      {"smiles": "N#CN1CCC(NS(=O)(=O)c2cccc(F)c2)C1", "note": "(configuration not stated)", "Potency": "inactive"},
      {"smiles": "C(#Cc1cccs1)c1cccnc1", "Potency": "inactive"},
      {"smiles": "CCOc1ccccc1NC(=O)CN1CCN(S(=O)(=O)c2ccc(Br)cc2)CC1", "Potency": "inactive"},
      {"smiles": "Cc1cc2c(s1)c1cnn(Cc3c(F)cccc3Cl)c(=O)c1n2C", "Potency": "inactive"},
      {"smiles": "CCOc1ccc(CCNC(=O)c2cnon2)cc1OCC", "Potency": "inactive"},
      {"smiles": "COc1ccc(NC(=O)c2cnn3c(-c4ccccc4)cc(C)nc23)cc1", "Potency": "inactive"},
      {"smiles": "COCC1CCCN(C(=O)CC(c2ccc3c(c2)OCO3)c2c(O)cc(OC)cc2OC)C1", "note": "(configuration not stated)", "Potency": "inactive"},
      {"smiles": "O=C(O[C@@H]1Cc2c(O)cc(O)cc2O[C@H]1c1cc(O)c(O)c(O)c1)c1cc(O)c(O)c(O)c1", "Potency": "44.7 µM (active)"},
      {"smiles": "CCN(CC)CCNc1ncnc2c1cnn2-c1cc(Cl)ccc1C", "Potency": "inactive"},
      {"smiles": "CN(C)c1ccc(C(=O)NCC(=O)OC(C(=O)Nc2cc(C(F)(F)F)ccc2Cl)c2ccccc2)cc1", "note": "(configuration not stated)", "Potency": "inactive"},
      {"smiles": "N#Cc1ccc(NC(=O)Nc2nnc(-c3ccncc3)s2)c(Cl)c1", "Potency": "inactive"},
      {"smiles": "O=C1CCCC2=C1C(c1[nH]ncc1Cl)N=C(Nc1nc3ccc(F)cc3o1)N2", "note": "(configuration not stated)", "Potency": "inactive"},
      {"smiles": "Cc1cc(NS(=O)(=O)c2cc3c(cc2F)NC(=O)CC3)ccc1F", "Potency": "inactive"},
      {"smiles": "Cc1ccc(C)c(N2CCN(CCCNC(=O)Nc3ccc(Cl)cc3)CC2)c1", "Potency": "inactive"},
      {"smiles": "CC(Cc1cnccn1)Nc1cnc2c(O)ccc(C(=O)O)c2c1", "note": "(configuration not stated)", "Potency": "inactive"}
    ]}
  ]
}
